Screening data deposited in PubChem BioAssay by several laboratories.
NadD block = blocks S. aureus nicotinate mononucleotide adenylyltransferase; purified NadD enzyme, colorimetric absorbance read-out; inhibition, % at 20 µM; actives 0.78% (n = 360,000); in the data active = inhibition above about 26%
FAS TE block = FAS thioesterase (human) inhibition; recombinant FAS-TE, OMFH fluorogenic substrate, fluorescence endpoint; inhibition, % at 15 µM; actives 0.67% (n = 360,000); AID 602261;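 active = compounds whose normalised, plate-corrected inhibition of enzyme fluorescence in the single-dose primary screen is 50% or more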
Myeloid diff 2 = promotes myeloid progenitor differentiation. AID 624256. ER-HoxA9 myeloid progenitors, lysozyme-GFP differentiation, flow cytometry. actives 1% (n = 360,000). calls only at 10 µM;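 active = normalized GFP-positive differentiation at or above the plate's own cutoff, the solvent-only control mean plus 3 SD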;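 also: cells exposed to compound for four days before flow analysis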
CRFBP-R2 block = antagonists of CRF-binding protein/CRF-R2 receptor complex | HEK293 CRF-R2/CRF-BP, CRF-induced calcium fluorescence | inhibition, % at 11.8 µM | actives 0.59% (n = 350,000);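 active = inhibition of the ligand-induced calcium signal above about 50% at the single tested concentration, limit read from the data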
NRP1-CendR mod = NRP-1/CendR interaction modulation; O14786; FAM-RPARPAR peptide binding to NRP-1, fluorescence polarization; inhibition, % at 25 µM; actives 0.85% (n = 360,000); AID 602438;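 active = inhibition or corrected inhibition above about 18%, plus a signal ratio from 0.5 to 1.5, limit read from the data, passing the limit was not always enough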
Myeloid diff CP1 = promotes myeloid progenitor differentiation. shares compounds with Myeloid diff 2. ER-HoxA9 myeloid progenitors, GFP/Mac1 double-positive flow. actives 2% (n = 2,300). calls only;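 active = share of green or green-and-red cells above 9 and 9% in run 1 or 4 and 3% in run 2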
GFP autofluor = counter-screen for myeloid differentiation promoters: compound fluorescence; shares compounds with Myeloid diff 2; ER-HoxA9 myeloid progenitors, no estrogen, GFP autofluorescence flow cytometry; vehicle wells 0%, positive control 100%; fluorescence response, % (concentration not given with the values); actives 7.4% (n = 2,300); AID 651707;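 active = over 5% cells positive for green fluorescent reporter, or over 2% positive for both it and APC stain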
Hits are given with their value; 0 = inactive; ? = inconclusive; - = not tested or not shown; + = active, no number. This is a sample that favours compounds with a hit; in the whole collection about 3.6% have one here.

SMILES	NadD block	FAS TE block	Myeloid diff 2	CRFBP-R2 block	NRP1-CendR mod	Myeloid diff CP1	GFP autofluor
COc1ccc(-n2nnnc2SCC(=O)Nc2nnc(C)s2)cc1	0	0	+	0	0	0	0
CC1=NN(C(C#N)c2ccc([N+](=O)[O-])cc2)C(C)(C)C1 (stereo not given)	-	-	-	0	-	-	-
Cc1cc(C(=O)C(C)OC(=O)c2ccc(NC(=O)CC#N)cc2)c(C)n1-c1ccc(OC(F)F)cc1 (stereo not given)	0	0	+	0	0	0	18
CCCSC1=C(C#N)C(c2cc(OC)ccc2OC)CC(=O)N1 (stereo not given)	0	0	0	0	0	0	0
N#CCC(=O)Nc1ccc(C(=O)OC(C(=O)Nc2cc(C(F)(F)F)ccc2Cl)c2ccccc2)cc1 (stereo not given)	0	0	+	0	0	0	0
COc1ccc2c(c1OC)C(=O)N(c1ccc3c(c1)CCC3)C2=O	0	0	0	0	0	0	0
COc1ccc(S(=O)(=O)N2CCCOC2CNC(=O)C(=O)NCCc2ccco2)cc1C (stereo not given)	0	0	0	0	0	-	-
CCn1c(CCc2ccccc2)n[nH]c1=S	0	0	0	0	0	-	-
Cc1ccccc1NC(=O)COC(=O)c1ccc(S(C)(=O)=O)c([N+](=O)[O-])c1	0	0	0	0	0	-	-
CC(C)N1C(=O)c2ccccc2NC(=O)C1C(=O)NCc1ccccc1 (stereo not given)	-	-	0	-	0	-	-
COc1cc(NC(=O)Nc2nc(C(N)Cc3ccc(C(F)(F)F)cc3)cs2)cc(OC)c1OC (stereo not given)	0	0	0	-	0	-	-
CCOC(=O)/C=c1\s/c(=C\c2ccccc2C)c(=O)n1CC(=O)NCc1ccc2c(c1)OCO2	0	0	0	0	0	-	-
CCN(C(=S)Nc1cccc2ccccc12)c1ccccc1	0	0	0	0	0	-	-
CCS(=O)(=O)c1nc(S(=O)(=O)c2ccc(Cl)cc2)c(N2CCOCC2)s1	0	0	0	0	35.0	0	0
CC(C)C(=O)Nc1cccc(S(=O)(=O)c2cccc(NC(=O)C(C)C)c2)c1	0	0	0	0	0	0	0
COc1ccccc1NC(=S)N1CCN(c2ccccc2F)CC1	0	0	0	0	0	-	-
CC1Cc2ccccc2N1C(=O)C1CC(=O)N(c2ccccc2)C1 (stereo not given)	0	0	0	0	0	-	-
Cc1cscc(C)c1=S	0	0	0	0	0	-	-
CCOc1ccc(/C=N/NC(=O)c2ccccc2Cl)cc1CN1CC2CC(C1)c1cccc(=O)n1C2 (stereo not given)	0	0	0	0	0	0	0
CCOc1ccccc1NC(=O)NC1(C(=O)NCc2cccnc2)CCCCC1	0	0	0	0	0	0	0
OC[C@@H]1CN(CCN2CCOCC2)C[C@H](n2cnc3c(N4CCOCC4)ncnc32)O1	0	0	?	-	0	-	-
CCN(CC)C(=O)c1cccc(-c2csc(C(C)(O)c3ccc(F)c(F)c3)n2)c1 (stereo not given)	0	0	0	-	0	-	-
O=C(CC1C(=O)NCCN1Cc1cccc(Oc2ccccc2)c1)NCCc1ccccn1 (stereo not given)	0	0	+	0	0	0	0
CCc1ccc(N2C(=O)CN(Cc3ccc(OC)c(OC)c3)C2=S)cc1	0	0	+	0	0	0	0
CCN(CC)CCNC(=O)c1cn(C)c2ccc(S(=O)(=O)N(C)C3CCCCC3)cc2c1=O	0	0	0	0	0	0	0
SMILES	NadD block	FAS TE block	Myeloid diff 2	CRFBP-R2 block	NRP1-CendR mod	Myeloid diff CP1	GFP autofluor
CCS(=O)(=O)c1nc(S(=O)(=O)c2ccc(Cl)cc2)c(N2CCC3(CC2)OCCO3)s1	0	0	0	0	0	+	0
CCCOc1ccc([C@@H]2C3CN(C(=O)OCC)CC=C3C(C#N)=C(N)C2(C#N)C#N)cc1OC (stereo not given in full)	0	0	+	0	0	0	0
COc1ccc(NC(=O)c2cncc(Br)c2)cc1S(N)(=O)=O	0	0	0	0	0	-	-
CC[C@@]12C(=O)N(c3cccc(F)c3)C(=O)N1[C@H](c1ccc(OC)cc1)[C@@H]1C(=O)N(C(C)(C)C)C(=O)[C@@H]12	0	0	0	0	0	-	-
O=C(NC1CCCCC1)C(Cc1ccccc1)NS(=O)(=O)c1cccs1 (stereo not given)	0	0	0	0	0	0	0
CCOC(=O)C1(Cc2cccc(OC)c2)CCN(Cc2cccn2-c2nccs2)CC1	0	0	0	0	0	-	-
Cc1ccc(-n2nc(C)c3onc(C)c3c2=O)cc1	0	0	0	0	0	-	-
Cc1ccccc1OCc1nnc(SCC(=O)Nc2ccc3c(c2)OCO3)n1C	0	0	0	0	0	-	-
O=C(Nc1cccc(S(=O)(=O)N2CCCCCC2)c1)c1cncc(Br)c1	0	0	0	0	0	0	0
O=C(CC(CC(=O)c1ccccc1)c1ccccc1)c1ccccc1	0	0	0	0	0	-	-
O=C1COc2ccc(C(=O)/C=C/c3ccccc3)cc2N1	0	0	0	0	0	0	0
O=C1COc2ccc(C(=O)NCc3ccco3)cc2N1	0	0	0	0	0	0	0
Cc1ccccc1-c1nc(CS(=O)(=O)CC(=O)NC2CC2)c(C)o1	0	0	0	0	0	-	-
COc1ccccc1NS(=O)(=O)c1cc(NC(=O)c2cccs2)ccc1N1CCCC1	0	0	0	0	0	-	-
COc1ccccc1OCCn1c(=O)oc2ccc(C)cc21	0	0	+	0	0	0	0
O=C(N/N=C/c1cccc(O)c1)c1ccc(COc2cccc3cccnc23)cc1	0	0	+	0	0	0	0
O=C(CSc1oc(-c2ccccc2)nc1S(=O)(=O)c1ccc(F)cc1)NCC1CCCO1 (stereo not given)	0	0	0	0	0	0	0
COc1cc2c(=O)n(Cc3ccccc3)c(=O)n(CC(=O)NCCc3ccccc3)c2cc1OC	0	0	+	0	0	0	0
CC1(C(=O)O)CCCN(C(=O)c2ccc(OC(F)F)cc2)C1 (stereo not given)	0	0	0	-	0	-	-
COc1cc(CSc2nnnn2-c2ccc(C)cc2)cc(OC)c1OC	0	0	0	0	0	0	0
COc1ccc(-c2csc3ncn(-c4ccccc4OC)c(=O)c23)cc1OC	0	0	+	0	0	0	0
Cc1cc(C(=O)O)c(CCCN)s1	0	0	0	0	0	0	0
COc1cc(CCC(=O)Nc2ccc(S(=O)(=O)NC3=NCCCCC3)cc2)cc(OC)c1OC	0	0	0	0	0	0	0
CCCCc1c(O)c2ccccc2n(CCCC)c1=O	0	0	0	0	0	-	-
O=C(c1ccc(S(=O)(=O)N2CCCCC2)cc1)N1CCN(CCN2C(=O)c3cccc4cccc(c34)C2=O)CC1	0	0	+	0	0	0	0
COC(=O)C(CC(C)C)NC(=O)c1ccc([N+](=O)[O-])cc1 (stereo not given)	0	0	0	0	0	-	-
